Laboratory results: PubChem BioAssay (NCATS)
Inconclusive results are not listed. Where a call stands in place of a potency, no number is given. Activity calls are given as the source filed them. Calls follow the shape of the dose curve; as a rule, active = well fitted curve in the direction sought with a large enough effect; inconclusive = small, poorly fitted or top-dose-only effect, or another doubt; inactive = no such curve, though single readings can be large; an effect the other way counts as inactive or inconclusive.

Legend:
[1] = qHTS assay for measurement of the activity of small molecule inhibitors on Zika virus induced Caspase-3 activity in human iPSC derived neural progenitor cells (hNPCs) (AID 1224857); conditions: hNPCs ZIKV-induced caspase-3/7, Caspase-Glo luminescence, 6 h; series mostly up to 45.7 µM; also: nearly all actives have a fitted effect of over 65% in size
Procedure, shortened: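 Percent inhibition of virus-induced caspase-3/7 luminescence (Caspase-Glo), scaled between uninfected cells and Zika-infected cells. hNPCs received compound 1 hr before ZIKV at 2 FFU/cell, with 6 hours infection at 37 C.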

[2] = qHTS assay for measurement of the activity of small molecule inhibitors on Zika virus induced Caspase-3 activity in human astrocytoma cells (AID 1224859); conditions: SNB-19 ZIKV-induced caspase-3/7, luminescence, 6 h; series mostly up to 45.7 µM
Procedure, shortened: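 Luminescent caspase-3/7 read-out (30 min reagent, room temperature) in human SNB-19 cells infected 6 h with ZIKV (2 FFU/cell) after 1 h compound pre-incubation; Data were normalised to uninfected and infected wells.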

[3] = qHTS assay to identify small molecule inhibitors of chordoma cells - UCH-1 (AID 1259355); conditions: UCH-1 chordoma viability, CellTiter-Glo, 48 h, combination; series mostly up to 46.1 µM; also: nearly all actives have a fitted effect of over 55% in size
Procedure, shortened: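 Luminescent ATP read-out (CellTiter-Glo, 30min at room temperature) measured viability of UCH-1 cells exposed for 48hr to test drugs at 15 concentrations, co-dosed with a five-agent combination of auranofin, camptothecin, doxorubicin, rubitecan and topotecan.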

[4] = qHTS assay to identify small molecule inhibitors of chordoma cells - UCH-2 (AID 1259356); conditions: UCH-2 chordoma viability, CellTiter-Glo ATP luminescence, 48 h; series mostly up to 46.1 µM

Compound | Potency [1] | Potency [2] | Potency [3] | Potency [4]
CCCN1CCC[C@H](c2cccc(O)c2)C1 | inactive | inactive | inactive | inactive
C=CCC1=C(C)C(OC(=O)C2C(C=C(C)C)C2(C)C)CC1=O (configuration not stated) | inactive | inactive | – | –
O=S(=O)(O)C(F)(F)C(F)(F)C(F)(F)C(F)(F)F | inactive | inactive | – | –
Nc1ccc(Cl)cc1N | inactive | inactive | – | –
CCCCCCCCc1ccc(O)cc1 | inactive | inactive | – | –
O=C(O)c1cc(Oc2ccc(C(F)(F)F)cc2Cl)ccc1[N+](=O)[O-] | inactive | inactive | – | –
CNCCc1c[nH]c2ccc(O)cc12 | inactive | inactive | – | –
CN[C@@H](C)[C@H](O)c1ccccc1 | inactive | inactive | inactive | inactive
c1ccc(C2(c3ccccc3)CC2C2=NCCN2)cc1 (configuration not stated) | inactive | inactive | inactive | inactive
NC1CCc2cc(O)c(O)cc2C1 (configuration not stated) | inactive | inactive | – | –
COCCOCCO | inactive | inactive | – | –
CC(=O)[C@H]1CCC2C3CC[C@H]4C[C@H](O)CC[C@]4(C)C3CC[C@@]21C (some centres not stated) | inactive | inactive | – | –
CCCN(CCC)c1c([N+](=O)[O-])cc(S(N)(=O)=O)cc1[N+](=O)[O-] | inactive | inactive | – | –
Nc1c(Cl)c(Cl)c(Cl)c(Cl)c1Cl | inactive | inactive | – | –
CC(C)Oc1cccnc1N(C)C1CCN(Cc2ccccc2)CC1 | inactive | inactive | – | –
CN1C2CCC1CC(OC(=O)c1cc(Cl)cc(Cl)c1)C2 (configuration not stated) | inactive | inactive | inactive | –

Compound | Potency [1] | Potency [2] | Potency [3] | Potency [4]
C[C@@H]1O[C@H](C[N+](C)(C)C)C[C@H]1O | inactive | inactive | – | –
O=C(O)[C@@H]1CCN1 | inactive | inactive | – | –
ClC1=C(Cl)[C@]2(Cl)[C@@H]3[C@@H]4C[C@@H]([C@H]5O[C@@H]45)[C@@H]3[C@@]1(Cl)C2(Cl)Cl | inactive | inactive | – | –
CCCN(CCC)[C@@H]1CCc2ccc(O)cc2C1 | inactive | inactive | – | –
CCCN(CCC)C1CCc2ccc(O)cc2C1 (configuration not stated) | inactive | inactive | – | –
c1cc2ccc3cccc4ccc(c1)c2c34 | inactive | inactive | – | –
CC(=O)NCCc1c[nH]c2ccccc12 | inactive | inactive | – | –
Cc1ccc(Cl)c(O)c1 | inactive | inactive | inactive | inactive
C[N+]1(C)C2CCC1CC(OC(=O)C(CO)c1ccccc1)C2 (configuration not stated) | inactive | inactive | – | –
C1CCC(NC2CCCCC2)CC1 | – | inactive | – | inactive
CN[C@@H]1C[C@@H](c2ccc(Cl)c(Cl)c2)c2ccccc21 | inactive | inactive | inactive | inactive
CCCCc1ccc(C(=O)O)nc1 | – | inactive | inactive | inactive
CC(Cc1ccc(O)cc1)NCC(O)c1cc(O)cc(O)c1 (configuration not stated) | – | inactive | inactive | inactive
O=[N+]([O-])c1ccc([As](=O)(O)O)cc1 | inactive | inactive | inactive | inactive
O=C1CCCN1CC#CCN1CCCC1 | – | inactive | – | –
NCCc1c[nH]c2ccc(O)cc12 | – | inactive | – | –
